Data on nine sequences can be found in PMC8384837, “Expanding the binding specificity for RNA recognition by a PUF domain”.

Experiment in all cases: yeast three-hybrid, YBZ-1, SC-Leu-His + 0.5 mM 3-AT, 4 days
Conditions in all cases: tags: N-Gal4 AD-HA kept; label: inside an RPR1-promoter hybrid RNA with tandem MS2 sites; ssRNA

The target in one assay is PUM1 PUF domain R2-QWR (Homo sapiens, UniProt Q14671 828-1176, N899Q;Y900W;Q903R). In outline: (§1)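 The interaction score is the log change in variant frequency from input to selection. Scores were computed in log2 with a pseudocount of 1 for absent variants, using Illumina sequencing of PCR-amplified repeat regions. The input came from four days on SC-Leu and the selection from four days on SC-Leu-His + 0.5 mM 3-AT. The cells were strain YBZ-1 (LexA–MS2 coat fusion, HIS3 reporter) co-expressing Pumilio-1 PUF domain libraries and matching RNA elements from a centromeric plasmid.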

A further assay deals with PUM1 PUF domain R5-FHI (Homo sapiens, UniProt Q14671 828-1176, C1007F;R1008H;Q1011I). In outline:
as §1

A further assay addresses PUM1 PUF domain R5-QKV (Homo sapiens, UniProt Q14671 828-1176, C1007Q;R1008K;Q1011V). In outline: as §1
For a further assay, the target named is PUM1 PUF domain R4-SYP (Homo sapiens, UniProt Q14671 828-1176, N971S;H972Y;Q975P). In outline:
as §1

In the next assay the target is PUM1 PUF domain R4-RYP (Homo sapiens, UniProt Q14671 828-1176, N971R;H972Y;Q975P). In outline: as §1
The target of a further assay is PUM1 PUF domain R4-SNQ (Homo sapiens, UniProt Q14671 828-1176, N971S;H972N). In outline:
as §1

For a further assay, the target named is PUM1 PUF domain R4-ARR (Homo sapiens, UniProt Q14671 828-1176, N971A;H972R;Q975R). In outline:
as §1

Another assay has as its target PUM1 PUF domain R4-DFC (Homo sapiens, UniProt Q14671 828-1176, N971D;H972F;Q975C). In outline: as §1
The target in the next assay is PUM1 PUF domain R4-PRC (Homo sapiens, UniProt Q14671 828-1176, N971P;H972R;Q975C). In short, it runs like this: as §1
For a further assay, the target named is PUM1 PUF domain R3-NAL (Homo sapiens, UniProt Q14671 828-1176, C935N;R936A;Q939L). In short, it runs like this: as §1
The next assay concerns the target PUM1 PUF domain R3-VRY (Homo sapiens, UniProt Q14671 828-1176, C935V;Q939Y). In outline:
as §1

A further assay deals with PUM1 PUF domain R8-KWS (Homo sapiens, UniProt Q14671 828-1176, N1122K;Y1123W;Q1126S). In short, it runs like this: as §1
Another assay has as its target PUM1 PUF domain R5-THL (Homo sapiens, UniProt Q14671 828-1176, C1007T;R1008H;Q1011L). In short, it runs like this: as §1
For the next assay, the target named is PUM1 PUF domain R2-RTQ (Homo sapiens, UniProt Q14671 828-1176, N899R;Y900T). In short, it runs like this:
as §1

The target of another assay is PUM1 PUF domain R8-KKK (Homo sapiens, UniProt Q14671 828-1176, N1122K;Y1123K;Q1126K). In outline: as §1
Another assay concerns the target PUM1 PUF domain R3-LSA (Homo sapiens, UniProt Q14671 828-1176, C935L;R936S;Q939A). In short, it runs like this:
as §1

Sequence of PUM1 PUF domain R4-SYP (Q14671 828-1176 N971S/H972Y/Q975P): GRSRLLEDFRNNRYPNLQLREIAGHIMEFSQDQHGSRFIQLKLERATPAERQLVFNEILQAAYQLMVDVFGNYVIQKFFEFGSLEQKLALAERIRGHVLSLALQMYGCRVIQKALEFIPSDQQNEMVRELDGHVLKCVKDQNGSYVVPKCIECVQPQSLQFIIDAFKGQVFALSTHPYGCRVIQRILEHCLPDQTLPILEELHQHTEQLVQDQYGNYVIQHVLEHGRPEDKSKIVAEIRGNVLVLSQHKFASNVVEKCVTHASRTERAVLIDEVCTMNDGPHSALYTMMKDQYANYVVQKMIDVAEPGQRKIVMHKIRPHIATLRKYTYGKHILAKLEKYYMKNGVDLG
Sequence of PUM1 PUF domain R4-RYP (Q14671 828-1176 N971R/H972Y/Q975P): as the sequence (Q14671 828-1176 N971S/H972Y/Q975P) above, with S144R counted along it
Sequence of PUM1 PUF domain R3-LSA (Q14671 828-1176 C935L/R936S/Q939A): as the sequence (Q14671 828-1176 N971S/H972Y/Q975P) above, with C108L, R109S, Q112A, S144N, Y145H, P148Q counted along it
Sequence of PUM1 PUF domain R5-FHI (Q14671 828-1176 C1007F/R1008H/Q1011I): as the sequence (Q14671 828-1176 N971S/H972Y/Q975P) above, with S144N, Y145H, P148Q, C180F, R181H, Q184I counted along it
Sequence of PUM1 PUF domain R2-QWR (Q14671 828-1176 N899Q/Y900W/Q903R): as the sequence (Q14671 828-1176 N971S/H972Y/Q975P) above, with N72Q, Y73W, Q76R, S144N, Y145H, P148Q counted along it
Sequence of PUM1 PUF domain R3-NAL (Q14671 828-1176 C935N/R936A/Q939L): as the sequence (Q14671 828-1176 N971S/H972Y/Q975P) above, with C108N, R109A, Q112L, S144N, Y145H, P148Q counted along it
Sequence of PUM1 PUF domain R2-RTQ (Q14671 828-1176 N899R/Y900T): as the sequence (Q14671 828-1176 N971S/H972Y/Q975P) above, with N72R, Y73T, S144N, Y145H, P148Q counted along it
Sequence of PUM1 PUF domain R8-KKK (Q14671 828-1176 N1122K/Y1123K/Q1126K): as the sequence (Q14671 828-1176 N971S/H972Y/Q975P) above, with S144N, Y145H, P148Q, N295K, Y296K, Q299K counted along it
Sequence of PUM1 PUF domain R4-SNQ (Q14671 828-1176 N971S/H972N): as the sequence (Q14671 828-1176 N971S/H972Y/Q975P) above, with Y145N, P148Q counted along it
Sequence of PUM1 PUF domain R8-KWS (Q14671 828-1176 N1122K/Y1123W/Q1126S): as the sequence (Q14671 828-1176 N971S/H972Y/Q975P) above, with S144N, Y145H, P148Q, N295K, Y296W, Q299S counted along it
Sequence of PUM1 PUF domain R4-DFC (Q14671 828-1176 N971D/H972F/Q975C): as the sequence (Q14671 828-1176 N971S/H972Y/Q975P) above, with S144D, Y145F, P148C counted along it
Sequence of PUM1 PUF domain R4-ARR (Q14671 828-1176 N971A/H972R/Q975R): as the sequence (Q14671 828-1176 N971S/H972Y/Q975P) above, with S144A, Y145R, P148R counted along it
Sequence of PUM1 PUF domain R5-THL (Q14671 828-1176 C1007T/R1008H/Q1011L): as the sequence (Q14671 828-1176 N971S/H972Y/Q975P) above, with S144N, Y145H, P148Q, C180T, R181H, Q184L counted along it
Sequence of PUM1 PUF domain R4-PRC (Q14671 828-1176 N971P/H972R/Q975C): as the sequence (Q14671 828-1176 N971S/H972Y/Q975P) above, with S144P, Y145R, P148C counted along it
Sequence of PUM1 PUF domain R5-QKV (Q14671 828-1176 C1007Q/R1008K/Q1011V): as the sequence (Q14671 828-1176 N971S/H972Y/Q975P) above, with S144N, Y145H, P148Q, C180Q, R181K, Q184V counted along it
Sequence of PUM1 PUF domain R3-VRY (Q14671 828-1176 C935V/Q939Y): as the sequence (Q14671 828-1176 N971S/H972Y/Q975P) above, with C108V, Q112Y, S144N, Y145H, P148Q counted along it

On to “GGCUAGAACUAGUGGAUCCCCCGGCGCCCGGCGGCUCGAGCCCGGGUAAGUGUAAACAGUCUGCAUGCCGCCGGGCGCCAUGCCUGCAGGUCGACUCUAGAAAACAUG”, for which the binding signal in the assay with PUM1 PUF domain R2-QWR is 4.86 log2 enrichment (interaction score).

Turning to “GGCUAGAACUAGUGGAUCCCCCGGCGCCCGGCGGCUCGAGCCCGGGUAAGUGUUAAUAGUCUGCAUGCCGCCGGGCGCCAUGCCUGCAGGUCGACUCUAGAAAACAUG”, the binding signal was 2.85 log2 enrichment (interaction score) in the assay with PUM1 PUF domain R5-FHI and 2.71 log2 enrichment (interaction score) with PUM1 PUF domain R5-QKV.

For “GGCUAGAACUAGUGGAUCCCCCGGCGCCCGGCGGCUCGAGCCCGGGUAAGUGUAUAUAGUCUGCAUGCCGCCGGGCGCCAUGCCUGCAGGUCGACUCUAGAAAACAUG”, the binding signal with PUM1 PUF domain R4-SYP is 6.95 log2 enrichment (interaction score); with PUM1 PUF domain R4-RYP, 2.78 log2 enrichment (interaction score); with PUM1 PUF domain R4-SNQ, 4.52 log2 enrichment (interaction score).

Take “GGCUAGAACUAGUGGAUCCCCCGGCGCCCGGCGGCUCGAGCCCGGGUAAGUGUACAUAGUCUGCAUGCCGCCGGGCGCCAUGCCUGCAGGUCGACUCUAGAAAACAUG”: the binding signal in the assay with PUM1 PUF domain R4-SYP is 6.78 log2 enrichment (interaction score); in the assay with PUM1 PUF domain R4-ARR it was 2.99 log2 enrichment (interaction score); with PUM1 PUF domain R4-DFC it was 5.67 log2 enrichment (interaction score).

Consider “GGCUAGAACUAGUGGAUCCCCCGGCGCCCGGCGGCUCGAGCCCGGGUAAGUGUAAAUAGUCUGCAUGCCGCCGGGCGCCAUGCCUGCAGGUCGACUCUAGAAAACAUG”, for which the binding signal is 2.48 log2 enrichment (interaction score) with PUM1 PUF domain R4-PRC; 3.24 log2 enrichment (interaction score) with PUM1 PUF domain R3-NAL; 5.03 log2 enrichment (interaction score) in the assay with PUM1 PUF domain R4-RYP; 4.24 log2 enrichment (interaction score) with PUM1 PUF domain R3-VRY; 3.68 log2 enrichment (interaction score) with PUM1 PUF domain R8-KWS; 4.39 log2 enrichment (interaction score) in the assay with PUM1 PUF domain R5-THL.

With “GGCUAGAACUAGUGGAUCCCCCGGCGCCCGGCGGCUCGAGCCCGGGUAAGUGUAAAAAGUCUGCAUGCCGCCGGGCGCCAUGCCUGCAGGUCGACUCUAGAAAACAUG”, the binding signal with PUM1 PUF domain R2-RTQ is 2.44 log2 enrichment (interaction score).

With “GGCUAGAACUAGUGGAUCCCCCGGCGCCCGGCGGCUCGAGCCCGGGUAAGCGUAAAUAGUCUGCAUGCCGCCGGGCGCCAUGCCUGCAGGUCGACUCUAGAAAACAUG”, in the assay with PUM1 PUF domain R8-KKK, the binding signal is 3.81 log2 enrichment (interaction score).

On to “GGCUAGAACUAGUGGAUCCCCCGGCGCCCGGCGGCUCGAGCCCGGGUAAGUGUAAGUAGUCUGCAUGCCGCCGGGCGCCAUGCCUGCAGGUCGACUCUAGAAAACAUG”, for which the binding signal in the assay with PUM1 PUF domain R3-LSA was 4.84 log2 enrichment (interaction score).

For the sequence “GGCUAGAACUAGUGGAUCCCCCGGCGCCCGGCGGCUCGAGCCCGGGUAAGUGUAAUUAGUCUGCAUGCCGCCGGGCGCCAUGCCUGCAGGUCGACUCUAGAAAACAUG”, the binding signal in the assay with PUM1 PUF domain R3-LSA was 2.8 log2 enrichment (interaction score).
